# Screening data as filed in PubChem BioAssay.
# H9c2 protect – cardioprotection against H2O2-induced cell death, primary screen, uHTS, H9c2 cells, ATPLite luminescence | hit rate 0.63% among 360,000 | AID 588492, 2011 | H9c2 cardiomyocytes, H2O2 injury protection, 2 h | protection from H2O2 cell death, % at 20 µM;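 active = compounds giving at least 50% protection of heart cells from peroxide-induced death in the single-dose screen, raw or plate-pattern-corrected value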;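 also: 0% = DMSO wells with peroxide and 100% = DMSO wells without peroxide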
# PfG6PD inh – PfG6PD enzyme inhibitors, primary screen, biochemical, fluorescence intensity, uHTS. AID 504690, 2011. glucose-6-phosphate dehydrogenase-6-phosphogluconolactonase (Plasmodium falciparum 3D7). hit rate 0.78% among 350,000. inhibition, % at 20 µM. PfGluPho enzyme, NADPH resazurin-diaphorase fluorescence;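 active = inhibition reaching at least a set limit at 20 µM in the primary screen, cut at about 59% in these data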;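 also: 0% = DMSO wells with substrate and 100% = DMSO wells lacking glucose-6-phosphate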
# CRFR2-BP antag – antagonists of CRF-BP/CRF-R2 complex, primary screen, cell-based, HEK293, calcium dye fluorescence, uHTS. inhibition, % at 11.8 µM. hit rate 0.59% among 350,000. CRF-induced calcium fluorescence;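 active = inhibition of the ligand-induced calcium signal above about 50% at the single tested concentration, limit read from the data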
# FAS TE block – FAS thioesterase domain inhibitors, primary screen, biochemical, fluorescence intensity, uHTS | recombinant FAS-TE, OMFH fluorogenic substrate, fluorescence endpoint | hit rate 0.67% among 360,000 | inhibition, % at 15 µM | Fatty acid synthase (Homo sapiens), P49327;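 active = compounds whose normalised, plate-corrected inhibition of enzyme fluorescence in the single-dose primary screen is 50% or more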;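 also: 0% = DMSO with enzyme and 100% = substrate without enzyme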
# CRFR2-BP ag – agonists of CRF-BP/CRF-R2 complex, primary screen, cell-based, HEK293, calcium dye fluorescence, uHTS; CRF-binding protein / CRF receptor 2 complex (human); calcium dye fluorescence (FLIPR); percent of saturating CRF peptide response; activation, % at 13.2 µM; hit rate 0.46% among 350,000;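 active = activation of at least 50%, plus an integration ratio under a set limit after plate pattern correction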;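 also: plate controls were neutral control wells without compound for no effect and CRF at EC100 for full effect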
# aDG glyco act – activators of alpha-DG glycosylation, primary screen, uHTS, Pro5-aDG cells, AlphaScreen; alpha-DG glycosylation AlphaScreen (IIH6); 0% Pro5, 100% B10-LARGE cell signal; activation, % at 10 µM; hit rate 0.22% among 360,000; AID 624168, 2012;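 active = activation of at least 8% versus controls, or a plate z-score of at least 8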;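 also: Pro5 are CHO cells carrying HIG-tagged alpha-DG that lacks glycosylation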
# FAS-TE conf – FAS thioesterase domain inhibitors, confirmation, biochemical, fluorescence intensity, single concentration | hit rate 45% among 2,300 | inhibition, % at 15 µM | recombinant FAS-TE, OMFH fluorogenic substrate | shares compounds with FAS TE block;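 active = compounds inhibiting the enzyme by at least 50% at 15 µM in any one of the replicates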;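 also: 0% = enzyme with DMSO only and 100% = wells lacking enzyme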
# Active calls of the source: *; / = not tested or not shown. Sampled rows, rich in hits. Any-hit rate of the full collection: about 3.2%.
SMILES,H9c2 protect,PfG6PD inh,CRFR2-BP antag,FAS TE block,CRFR2-BP ag,aDG glyco act,FAS-TE conf
COc1ccc(CN(C)C(=O)COC(=O)c2cc([N+](=O)[O-])ccc2N2CCCC2)c(OC)c1OC,2,-5,7,70*,2,0,31*
O=C(O)COc1ccccc1C(Nc1ccccn1)c1cc(Cl)c2cccnc2c1O (stereo unspecified),16,-26,-5,54*,-1,0,51*
CC(=O)c1ccc(NC(=O)c2cnsn2)cc1,-7,-6,-13,-1,7,1,/
Cc1ccc(C(=O)NCCSCc2ccc(Cl)cc2Cl)cc1[N+](=O)[O-],-5,27,4,51*,0,0,27
COc1ccc(NC(=O)Nc2cccc3c2O[C@H](CN(C)C(=O)NC2CCCCC2)[C@@H](C)CN([C@H](C)CO)C3=O)cc1,7,5,-2,78*,-1,0,71*
O=C(Nc1cc(C(=O)N2CCN(c3ccccc3O)CC2)ccc1Cl)c1cccs1,17,9,-12,4,-1,0,/
CC1(C)CC(=O)C=C(c2ccc(-c3ccccc3)cc2)C1=O,-27,0,16,22,3,0,/
Cc1ccc(C)c(OCCC(=O)OCC(=O)Nc2ccc(Cl)cn2)c1,-7,16,2,14,1,0,/
Cn1c(=O)c2cc3c(nc2n(C)c1=O)CC(c1ccccc1)CC3=O (stereo unspecified),8,-11,67*,60*,-5,0,51*
CCN(CC(=O)NCc1cccs1)S(=O)(=O)c1ccc([N+](=O)[O-])cc1,-9,-17,4,52*,-2,0,52*
CCOC1=C2CN(S(=O)(=O)c3ccc(C)cc3)[C@H](c3ccccc3)C[C@H]2[C@H]2C(=O)N(c3ccccc3)C(=O)[C@H]2C1,-1,/,/,59*,/,0,29
CC(Oc1ccc(F)cc1)C(=O)Nc1ccccc1N1CCCCC1 (stereo unspecified),-7,24,-47,28,19,0,/
C[C@H](O)[C@@H]1C(=O)N2CCc3c([nH]c4ccccc34)[C@@H]2C[C@@H]1N(C)S(=O)(=O)c1ccccc1,7,12,8,-1,18,0,/
O=C1c2ccc(Cl)cc2S(=O)(=O)c2cccc(C(=O)N3CCN(c4ncc(Br)cn4)CC3)c21,1,2,-2,68*,-1,0,9
CCOCCCn1c(=NC(=O)c2cccs2)c(C#N)cc2c(=O)n3cccc(C)c3nc21,44,10,5,55*,8,0,10
CCN(CC)S(=O)(=O)c1ccc(N2CCc3ccccc3C2)nc1,-9,17,1,64*,0,0,63*
CCn1c(SCC(=O)Nc2ncc(C(F)(F)F)cc2Cl)nnc1-c1ccccc1,0,3,12,70*,0,0,73*
N#Cc1cccnc1N1CCN(C(=O)c2cccc3c2C(=O)c2ccc(-c4ccc(Cl)c(C(F)(F)F)c4)cc2S3(=O)=O)CC1,8,-5,5,80*,0,0,2
CCc1ccccc1NC(=S)N(Cc1ccc(OC)cc1)CC1CCC(C(=O)O)CC1 (stereo unspecified),1,-10,-22,-5,-1,0,/
O=C(N/N=C/c1ccccc1Br)C1CC1,-3,-5,3,-2,3,0,/
Cc1ccc(S(=O)(=O)N(C)C[C@@H]2Oc3ccc(NC(=O)Nc4cccc5ccccc45)cc3C(=O)N([C@H](C)CO)C[C@H]2C)cc1,0,18,3,67*,1,0,7
Cc1cc(S(=O)(=O)N2CCCOC2CNC(=O)C(=O)NCc2cccs2)ccc1F (stereo unspecified),-6,4,3,-1,0,0,/
O=C(NCc1ccccc1)C1CC(=O)N(C2CCCCC2)C1 (stereo unspecified),1,-6,23,0,2,0,/
CC1(C)CC(=O)C=C(c2ccc(-c3cnn(Cc4ccccc4)c3)cc2)C1=O,-11,17,5,60*,5,0,71*
O=C(Cc1cccc(C(F)(F)F)c1)OCN1C(=O)c2ccccc2C1=O,-2,15,7,51*,-1,0,46*
SMILES,H9c2 protect,PfG6PD inh,CRFR2-BP antag,FAS TE block,CRFR2-BP ag,aDG glyco act,FAS-TE conf
COc1ccc([N+](=O)[O-])cc1NC(=O)C(C)OC(=O)c1ccccc1C(=O)c1ccc(Cl)cc1 (stereo unspecified),-5,20,-7,58*,7,0,31
O=C(NCC1CCCCC1)c1cc([N+](=O)[O-])ccc1Cl,-3,-9,10,51*,0,0,56*
CC(Oc1ccccc1)C(=O)N1CCC2(CC1)Oc1ccc(F)cc1C(=O)C21CC(c2ccccc2)=NO1 (stereo unspecified),8,-12,-4,62*,0,0,7
O=S(=O)(c1ccc(F)cc1)N1CCCC(c2nc(-c3ccc(F)cc3)no2)C1 (stereo unspecified),-11,16,3,58*,3,1,23
COc1ccccc1CNC(=O)COC(=O)c1cc([N+](=O)[O-])ccc1N1CCOCC1,4,-2,-3,79*,0,0,90*
CCCCC1=CC2=CC(=O)C(C)(OC(=O)CC)C(=O)C2=CN1CCc1c[nH]c2ccccc12 (stereo unspecified),0,45,3,-1,1,0,/
Cc1ccc(N2C(=O)c3ccccc3C2=O)cc1,0,4,26,-3,-1,0,/
COC(=O)C1=C(C)N(C)C(=O)NC1c1c(OC)ccc2ccccc12 (stereo unspecified),2,-19,-12,-1,-1,0,/
Cc1nn(CCc2nn[nH]n2)c2nc(-c3ccc(C4CCCCC4)cc3)cc(C(F)(F)F)c12,-16,4,87*,69*,24,0,14
Nc1nc(COc2ccc(F)cc2Cl)nc(N2CCCCC2)n1,-6,14,6,4,0,0,/
CN(C)N=C1c2cc(S(=O)(=O)N3CCOCC3)ccc2-c2ccc(S(=O)(=O)N3CCOCC3)cc21,8,5,-5,50*,1,-1,25
